Source: PubChem (National Center for Advancing Translational Sciences (NCATS))
SARS PLP yeast: qHTS of Yeast-based Assay for SARS-CoV PLP; S. cerevisiae expressing SARS-CoV PLpro, growth rescue; Potency, µM (titrated, usually from 32.9 µM), inactives show top-dose activity, positive = growth rescue, most hits filed as activators; hit rate 0.19% among 330,000; further: potency means the concentration at half of the fitted maximal effect; 0% is about no effect; nearly all actives have a fitted effect of over 55% in size
CHX counter: Cycloheximide Counterscreen for Small Molecule Inhibitors of Shiga Toxin; cell reporter, cycloheximide protein synthesis inhibition counterscreen; hit rate 12% among 300,000; max response, %; in the data active means max response mostly above about 13%, no sharp cut-off; inactive means mostly below about 14%; further: read at 38.3 µM for the half of the compounds with a filed dose; 0% is about no effect
Pf growth 96h: Primary qHTS for delayed death inhibitors of the malarial parasite plastid, 96 hour incubation | AID 504834, 2011 | Potency, µM (top dose mostly 28.7 µM), for inactives: top-dose activity change, negative = inhibition, hits mostly inhibitors | P. falciparum luciferase reporter growth, 96 h | hit rate 6.9% among 320,000; active means well fitted inhibition curve with a large enough effect; inconclusive means small, poorly fitted or top-dose-only effect, or another doubt; inactive means no such curve, though single readings can be large or run the other way; further: potency means the concentration at half of the fitted maximal effect; on the % scale 0 is the no-effect control and ±100 the full control effect
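Two-generation exposure (96 h) targets delayed-death phenotype. Reporter parasites carrying integrated firefly luciferase, in red cells at 2% hematocrit and 0.05% parasitemia final, kept at 37 C, 5% CO2; luminescence loss indicates inhibition.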
NS1 function inh: qHTS Assay for Inhibitors of Influenza NS1 Protein Function. Potency, µM (doses to about 46.1 µM), for inactives: top-dose activity, positive = more growth. hit rate 0.4% among 270,000; further: potency means the concentration at half of the fitted maximal effect; actives are rising curves; nearly all actives have a fitted effect of over 50% in size
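A cell-based growth assay was used: compounds that relieve NS1-induced slow growth of budding yeast raise OD600. Assay medium was yeast nitrogen base with ammonium sulphate and -URA supplement, pH 6.0, with 2% galactose.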
Pf growth 48h: Primary qHTS for delayed death inhibitors of the malarial parasite plastid, 48 hour incubation | Potency, µM (titrated, usually from 28.7 µM), without a hit: top-dose activity change, negative = inhibition, hits mostly inhibitors | P. falciparum luciferase growth in erythrocytes, 48 h | hit rate 5.9% among 310,000; active means well fitted inhibition curve with a large enough effect; inconclusive means small, poorly fitted or top-dose-only effect, or another doubt; inactive means no such curve, though single readings can be large or run the other way; further: potency means the concentration at half of the fitted maximal effect; on the % scale 0 is the no-effect control and ±100 the full control effect
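Luciferase-expressing parasites in RBCs, 2% Hct / 0.1% parasitemia final; RPMI 1640 + 0.5% Albumax; 37 C, 5% CO2, one generation; luminescence read-out, lower signal = inhibition.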
Shiga toxin inh: A qHTS for Small Molecule Inhibitors of Shiga Toxin; Vero cells, Shiga toxin protein synthesis inhibition reporter; inhibition, % at 38.7 µM; hit rate 9.2% among 290,000; in the data active means inhibition mostly above about 28%, no sharp cut-off; inactive means mostly below about 43%; further: 0% is about no effect
Numbers without * were called inactive; u = inconclusive; x = no result given. An excerpt weighted towards active compounds, which were near 21% of everything screened. Unless noted, the call rests on the fitted dose curve.

SMILES	SARS PLP yeast	CHX counter	Pf growth 96h	NS1 function inh	Pf growth 48h	Shiga toxin inh
Cc1ccc(N(C)S(=O)(=O)c2cccc(C(=O)Nc3ccc(N4CCOCC4)cc3)c2)cc1	18.7%	x	10.4µM*	x	u	x
O=C(c1ccccc1)c1ccc(OCCCN2CCCC2)cc1	3.3%	27.6*	0.0%	25.6%	8.8%	43.7*
Nc1nc(SCC(=O)c2ccc(Br)s2)n[nH]1	-0.3%	-1.7	17.3%	x	-10.5%	-7.3
Cc1ccc(CN2C(=O)c3ccccc3NC2c2cc(Br)ccc2O)cc1 (centres undefined)	-10.7%	1.5	u	1.6%	u	-7.6
COc1ccc(-c2nc(C(=O)NCC3CCCO3)cc3c2[nH]c2ccccc23)cc1 (centres undefined)	0.2%	-2.9	7.38µM*	-45.5%	5.22µM*	-6.3
NS(=O)(=O)c1ccc(NC(=O)COC(=O)COc2ccc(Br)cc2)cc1	-0.6%	-1.9	20.5%	4.5%	0.0%	-10.4
CCNc1nc(NC(C)C)nc(SCCOc2ccc(C)cc2)n1	-22.7%	9.5	u	-0.7%	-21.3%	15.5
NC(=O)c1ccccc1NC(=O)/C=C/c1cccc(Cl)c1	0.4%	44.9*	210.7%	-7.8%	198.7%	117.9*
CC(=O)N1c2ccc3ccccc3c2C(C)CC12CCCCC2 (centres undefined)	-21.2%	-3.9	x	-48.9%	x	-9.0
CSc1ccc(S(=O)(=O)N2CCC(C(=O)N3CCc4ccccc4C3)CC2)cc1	0.2%	-0.4	-3.3%	-11.1%	u	2.7
CCOC(=O)c1sc2nc(CC(=O)OC)nc(NCC(=O)OC)c2c1C	5.2%	6.8	0.8%	-54.2%	u	0.9
O=C(N1CCCCC1)C1(S(=O)(=O)c2ccccc2)CC=CC1	4.4%	16.7*	17.1%	9.8%	-1.6%	9.8
COc1cc(OC)c(N(C)C(=O)c2cn(C)c(=O)c3cc(OC)c(OC)cc23)cc1Cl	1.9%	-1.2	22.9%	-6.1%	x	-3.0
O=C(O)c1cn(-c2ccccc2)nc1-c1ccc(F)cc1	-3.5%	-2.7	0.0%	x	32.0%	-11.3
O=C(CCc1nnc(C2CCCCC2)o1)N1CCN(Cc2ccccc2)CC1	0.7%	17.1	23.3%	7.2%	4.9%	-4.7
CC[C@@H]1C=C(C(=O)O)[C@H](c2ccc(OC)c(OC)c2)N1S(=O)(=O)c1ccc(C)cc1	4.9%	x	x	x	x	x
CC(C)=CCC/C(C)=C/Cc1c(O)ccc(C(=O)/C=C/c2ccc(O)cc2)c1O	-43.6%	14.9	8.28µM*	-66.8%	u	38.1
Cn1c(=O)c2c(nc(CN3CCN(C(c4ccccc4)c4ccccc4)CC3)n2CCCO)n(C)c1=O	-0.7%	-1.1	-5.4%	-10.4%	2.94µM*	-6.1
O=C(N[C@@H](Cc1ccccc1)C(=O)NC1CCCCCC1)c1ccco1	-0.2%	52.5*	16.4%	-0.4%	x	98.3*
O=C(c1ccccc1)C(C(=O)N1CCc2ccccc2C1)n1ccccc1=O (centres undefined)	4.7%	-3.1	32.2%	-4.0%	33.1%	-14.9
CCOC(=O)c1cnc2c(OC)cccc2c1N1CCN(c2ccccc2OC)CC1	-10.5%	1.1	12.0%	-44.9%	7.38µM*	-23.5
COc1cc(NC(=O)Nc2ccc(Cl)c(Cl)c2)c(C(=O)O)cc1OC	0.7%	-0.5	-20.4%	6.3%	23.9%	-1.0
COc1ccc2ccc(O)c(CN(C)CC(=O)Nc3ccccc3C(F)(F)F)c2c1	0.6%	-4.1	u	14.8%	11.7µM*	16.5
COCC(=O)Nc1cc(C(=O)Nc2cccc(C)c2C)ccc1Cl	-4.1%	14.3*	x	0.6%	28.7%	18.4
O=[N+]([O-])c1ccc(N2CCCC(C(F)(F)F)C2)c2ccncc12 (centres undefined)	-51.2%	-4.4	u	-61.9%	13.1µM*	28.0
SMILES	SARS PLP yeast	CHX counter	Pf growth 96h	NS1 function inh	Pf growth 48h	Shiga toxin inh
O=C(Nc1cccc([N+](=O)[O-])c1)c1cc2ccccc2cc1O	-5.8%	48.7*	1.85µM*	-22.0%	5.22µM*	108.5*
Cc1ccc(NS(=O)(=O)c2ccc3[nH]c(=O)[nH]c3c2)c(C)c1	0.4%	7.4	-0.4%	-3.2%	8.0%	-1.6
CC(=O)c1ccc(NC(=O)CCc2c(C)nn(-c3ccc(N4CCOCC4)nn3)c2C)cc1	3.7%	44.3*	5.4%	-14.6%	33.9%	39.7*
COc1cccc(NC(=O)CSc2nc3ccccc3c(=O)n2CCCC(=O)NCC2CCCO2)c1 (centres undefined)	0.4%	-2.5	9.28µM*	-30.6%	u	2.0
Cc1ccc(CNC(=O)C2CCC(=O)N(Cc3ccc(Cl)cc3)C2)cc1F (centres undefined)	x	9.7	u	-3.8%	9.1%	1.1
CC(=O)c1ccc(NC(=O)CSc2nc(N3CCOCC3)nc(N3CCOCC3)n2)cc1	1.2%	42.1*	16.2%	4.7%	u	61.9*
Cn1cc(C(=O)N2CCCC(Nc3ccc(F)cc3)C2)c2ccccc21 (centres undefined)	-5.2%	-2.9	-7.6%	-2.8%	-3.5%	-5.2
CCN(CC)CCNC(=O)c1cn(CC)c2ccc(S(=O)(=O)N3CCc4ccccc4C3)cc2c1=O	-4.0%	7.5	1.04µM*	-2.8%	u	-6.6
O=C(OCc1csc(-c2ccccc2)n1)c1ccc(O)cc1	-14.9%	36.6*	199.3%	-39.8%	108.4%	115.9*
NC(=O)CN1CCN(c2nc(-c3ccc(F)cc3)cs2)CC1	-8.8%	2.3	110.4%	7.1%	42.5%	15.6
Cc1cc(NC(=O)CSc2nnc(C3CC3)n2N)c([N+](=O)[O-])cc1C	-5.4%	-2.6	23.4%	x	5.4%	-11.4
COCCn1c(SCC(=O)Nc2ccccc2)nc2c1c(=O)[nH]c(=O)n2C	-15.7%	-1.7	32.7%	u	-19.7%	-16.9
O=C(/C=C/c1ccccc1)c1c[nH]c2ccccc12	-3.1%	34.2*	18.8%	-34.4%	227.9%	64.0*
O=C(/C=C/c1ccc(S(=O)(=O)N2CCOCC2)cc1)NCCc1ccc(C(F)(F)F)cc1	2.0%	x	6.57µM*	x	11.7µM*	x
CN(CC(=O)N1CCCCCC1)S(=O)(=O)c1ccccc1	-5.0%	34.5*	u	3.1%	63.6%	68.5*
O=C(NCc1ccco1)C1CC(=O)N(c2ccc(F)cc2)C1 (centres undefined)	-1.0%	-1.0	-20.4%	1.3%	14.9%	-17.4
CN(CCc1ccccn1)C(=O)CCC1CCCN(C(=O)c2cccc(N(C)C)c2)C1 (centres undefined)	0.1%	-3.3	9.3%	7.3%	11.6%	-5.1
